Reference: PubChem BioAssay (Tox21)
Inconclusive results are not listed. Activity calls are given as the source filed them. Unless noted, the call rests on the fitted dose curve; in most records, active means well fitted curve in the direction sought with a large enough effect in the repeat runs; inconclusive means weak or mixed curves; inactive means no such curve, though single readings can be large; an effect the other way counts as inactive or inconclusive.

What was measured:
[1] = qHTS assay to identify small molecule antagonists of the thyroid receptor (TR) signaling pathway - cell viability counter screen (AID 743064); further: nearly all actives have a fitted effect of over 50% in size; further: potency means the concentration at half of the fitted maximal effect
Summary of the method: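 GH3.TRE-Luc rat pituitary cells carrying a TRE-luciferase reporter were treated with compound plus 1 nM T3 (final) for 23.5 h at 37 °C. Viability was then read in the same wells by CellTiter-Fluor fluorescence after a further 30 min.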

[2] = qHTS assay to identify small molecule antagonists of the thyroid receptor (TR) signaling pathway (AID 743065); further: nearly all actives have a fitted effect of over 55% in size; further: potency means the concentration at half of the fitted maximal effect
Summary of the method: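 Antagonism measured as loss of luciferase signal in GH3 cells stably carrying a TRE-luciferase reporter, co-treated with compound and T3 (1 nM final) for 23.5 h at 37 C. Viability was read in the same well by CellTiter-Fluor.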

[3] = tested on: thyroid hormone receptor (rat, GH3 cells); assay: qHTS assay to identify small molecule agonists of the thyroid receptor (TR) signaling pathway (AID 743066; calls by dose curve; further: on the % scale 0 is the no-effect control and ±100 the full control effect)
[4] = qHTS assay to identify small molecule antagonists of the estrogen receptor alpha (ER-alpha) signaling pathway - cell viability counter screen (AID 743074; calls by dose curve;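 further: HEK293 cells carrying ER-alpha-UAS-bla reporter stimulated with 17beta-estradiol; on the % scale 0 is the no-effect control and ±100 the full control effect; nearly all actives have a fitted effect of over 45% in size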)
[5] = qHTS assay to identify small molecule antagonists of the estrogen receptor alpha (ER-alpha) signaling pathway using the BG1 cell line - cell viability counter screen (AID 743081);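 further: compound given together with 17beta-estradiol as the ER stimulus; on the % scale 0 is the no-effect control and ±100 the full control effect; nearly all actives have a fitted effect of over 45% in size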
Aromatase (Homo sapiens) = Aromatase (Homo sapiens) (UniProt P11511); assay: qHTS assay to identify aromatase inhibitors (AID 743083); further: nearly all actives have a fitted effect of over 55% in size; further: potency means the concentration at half of the fitted maximal effect
Sequence of Aromatase (Homo sapiens) (P11511 whole entry, looked up): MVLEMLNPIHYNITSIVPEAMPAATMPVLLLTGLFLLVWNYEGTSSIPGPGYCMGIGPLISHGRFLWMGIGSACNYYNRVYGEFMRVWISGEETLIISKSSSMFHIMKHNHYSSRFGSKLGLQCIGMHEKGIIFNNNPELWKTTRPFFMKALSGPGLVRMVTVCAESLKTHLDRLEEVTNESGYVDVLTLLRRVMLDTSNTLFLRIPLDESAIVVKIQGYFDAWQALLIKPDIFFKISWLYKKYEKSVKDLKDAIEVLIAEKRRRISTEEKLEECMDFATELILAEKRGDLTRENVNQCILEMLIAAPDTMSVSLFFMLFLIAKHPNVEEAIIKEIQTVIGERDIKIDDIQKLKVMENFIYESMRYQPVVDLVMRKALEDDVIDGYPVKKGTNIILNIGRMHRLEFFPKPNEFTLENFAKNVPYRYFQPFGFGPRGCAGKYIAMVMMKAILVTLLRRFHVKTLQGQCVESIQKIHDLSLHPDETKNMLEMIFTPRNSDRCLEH

[6] = qHTS assay to identify aromatase inhibitors - cell viability counter screen (AID 743084);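 further: cells stimulated with testosterone during compound exposure; on the % scale 0 is the no-effect control and ±100 the full control effect; nearly all actives have a fitted effect of over 55% in size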
[7] = qHTS assay to identify small molecule that activate the aryl hydrocarbon receptor (AhR) signaling pathway - cell viability counter screen (AID 743086);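 further: HepG2 liver cells carrying the AhR DRE luciferase reporter; on the % scale 0 is the no-effect control and ±100 the full control effect; nearly all actives have a fitted effect of over 45% in size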
Summary of the method: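 Cytotoxicity counter screen: CellTiter-Fluor signal (30 min, 37 C) in 4000 HepG2 cells/well carrying the DRE-luciferase reporter, following 24 h compound exposure at 37 C.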

[8] = target: Peroxisome proliferator-activated receptor gamma (Homo sapiens) (UniProt P37231); assay: qHTS assay to identify small molecule agonists of the peroxisome proliferator-activated receptor gamma (PPARg) signaling pathway (AID 743094; active means well fitted activation curve with a large enough effect in the signal ratio in the repeat runs, not every such curve was filed as active; the % refers to the signal ratio; further: on the % scale 0 is the no-effect control and ±100 the full control effect)
Sequence of Peroxisome proliferator-activated receptor gamma (Homo sapiens) (P37231 whole entry, looked up): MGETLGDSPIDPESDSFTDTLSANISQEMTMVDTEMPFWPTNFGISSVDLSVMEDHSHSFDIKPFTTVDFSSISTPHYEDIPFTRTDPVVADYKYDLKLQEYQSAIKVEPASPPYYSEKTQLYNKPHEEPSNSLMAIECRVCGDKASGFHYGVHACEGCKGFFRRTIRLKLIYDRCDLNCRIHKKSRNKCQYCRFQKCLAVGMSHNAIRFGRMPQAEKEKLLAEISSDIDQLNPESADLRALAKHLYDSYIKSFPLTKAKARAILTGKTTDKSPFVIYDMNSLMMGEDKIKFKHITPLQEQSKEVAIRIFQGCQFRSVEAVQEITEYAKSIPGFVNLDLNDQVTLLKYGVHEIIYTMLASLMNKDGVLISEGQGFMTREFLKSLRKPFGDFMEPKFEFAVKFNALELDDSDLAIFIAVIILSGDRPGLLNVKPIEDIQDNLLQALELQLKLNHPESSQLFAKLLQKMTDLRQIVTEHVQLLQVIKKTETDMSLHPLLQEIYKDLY
Summary of the method: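 Quantitative HTS agonist mode: stable HEK293H line with UAS-beta-lactamase reporter under PPARg control, 17 h compound exposure at 37C, fluorescence after 1 h FRET substrate loading at room temperature.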

[9] = target: Peroxisome proliferator-activated receptor gamma (Homo sapiens) (UniProt P37231); assay: qHTS assay to identify small molecule antagonists of the peroxisome proliferator-activated receptor gamma (PPARg) signaling pathway (AID 743191; calls by dose curve; further: on the % scale 0 is the no-effect control and ±100 the full control effect; nearly all actives have a fitted effect of over 30% in size)
Summary of the method: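 Beta-lactamase reporter under UAS control in HEK293H PPARg-bla cells; compound treatment 17 h at 37C. Read-out: fluorescence intensity after 1 h room-temperature incubation with LiveBLAzer B/G FRET substrate.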

[10] = qHTS assay to identify small molecule antagonists of the peroxisome proliferator-activated receptor gamma (PPARg) signaling pathway - cell viability counter screen (AID 743194); details: Potency: co-treated with 50 nM rosiglitazone; further: on the % scale 0 is the no-effect control and ±100 the full control effect; nearly all actives have a fitted effect of over 55% in size
Summary of the method: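 Viability was measured as CellTiter-Glo luminescence in GeneBLAzer PPARg UAS-bla HEK293H cells. These cells had been exposed 17 h at 37 C to compounds together with rosiglitazone at 50 nM final, with the beta-lactamase readout taken in the same wells.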

[11] = qHTS assay for small molecule agonists of the antioxidant response element (ARE) signaling pathway (AID 743202; active means well fitted activation curve with a large enough effect in the signal ratio in the repeat runs, not every such curve was filed as active; the % refers to the signal ratio; further: potency means the concentration at half of the fitted maximal effect)
Summary of the method: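 An ARE-responsive beta-lactamase gene stably integrated in HepG2 cells serves as reporter. After 5 h plating and 16 h compound incubation at 37 C, fluorescence of the B/G FRET substrate was measured.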

[12] = qHTS assay for small molecule activators of the heat shock response signaling pathway - cell viability counter screen (AID 743209); further: on the % scale 0 is the no-effect control and ±100 the full control effect; nearly all actives have a fitted effect of over 50% in size
Summary of the method: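 First, HSE-bla HeLa cells were seeded at 1500 cells/well and kept overnight at 37 C. Next, compounds were pinned in and incubated 5 h. After the FRET substrate step, CellTiter-Glo was added and luminescence read 30 min later.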

[13] = target: Aryl hydrocarbon receptor (Homo sapiens) (UniProt P35869); assay: qHTS assay to identify small molecule that activate the aryl hydrocarbon receptor (AhR) signaling pathway (AID 743085); further: nearly all actives have a fitted effect of over 15% in size; further: potency means the concentration at half of the fitted maximal effect
Sequence of Aryl hydrocarbon receptor (Homo sapiens) (P35869 whole entry, looked up): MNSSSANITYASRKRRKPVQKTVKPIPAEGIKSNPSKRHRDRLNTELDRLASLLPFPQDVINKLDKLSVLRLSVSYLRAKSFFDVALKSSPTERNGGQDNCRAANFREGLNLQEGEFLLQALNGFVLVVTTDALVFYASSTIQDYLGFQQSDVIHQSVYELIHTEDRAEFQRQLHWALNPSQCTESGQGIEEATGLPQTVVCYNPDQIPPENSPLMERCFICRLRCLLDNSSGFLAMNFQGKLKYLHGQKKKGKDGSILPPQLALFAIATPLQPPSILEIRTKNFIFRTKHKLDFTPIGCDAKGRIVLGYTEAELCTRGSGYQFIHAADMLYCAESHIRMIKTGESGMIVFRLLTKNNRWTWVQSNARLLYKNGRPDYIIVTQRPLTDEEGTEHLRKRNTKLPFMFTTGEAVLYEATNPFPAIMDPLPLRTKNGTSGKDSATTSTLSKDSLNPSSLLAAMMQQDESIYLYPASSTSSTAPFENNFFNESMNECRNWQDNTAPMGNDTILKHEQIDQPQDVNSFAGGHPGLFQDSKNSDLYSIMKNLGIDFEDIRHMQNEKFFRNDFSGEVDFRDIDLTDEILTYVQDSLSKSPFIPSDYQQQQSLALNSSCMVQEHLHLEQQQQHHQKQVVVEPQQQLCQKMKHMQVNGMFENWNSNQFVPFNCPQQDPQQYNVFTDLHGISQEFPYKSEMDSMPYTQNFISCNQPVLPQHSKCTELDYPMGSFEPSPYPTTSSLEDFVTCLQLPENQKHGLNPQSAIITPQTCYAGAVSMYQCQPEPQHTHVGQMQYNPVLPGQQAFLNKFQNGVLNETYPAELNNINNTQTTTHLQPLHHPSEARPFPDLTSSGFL
Summary of the method: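 HepG2 cells (HG2L7.5c1) stably carrying a firefly luciferase reporter driven by 20 dioxin responsive elements were exposed to compound for 24 h at 37C after a 5 h settling period; luminescence rise (ONE-Glo) indicated activation.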

[14] = qHTS assay for small molecule agonists of the antioxidant response element (ARE) signaling pathway - cell viability counter screen (AID 743203; calls by dose curve)
Summary of the method: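 Seeded at 2,000 cells/well, ARE-bla HepG2 cells were incubated 5 hrs before compound addition. After 16 hrs of treatment at 37C with 5% CO2, CellTiter-Glo reagent was added and luminescence read 30 min later.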

[15] = qHTS assay for small molecule activators of the heat shock response signaling pathway (AID 743210; active means well fitted activation curve with a large enough effect in the signal ratio in the repeat runs, with a control signal flat, not every such curve was filed as active; the % refers to the signal ratio;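 further: HeLa cells with beta-lactamase reporter driven by heat shock elements; on the % scale 0 is the no-effect control and ±100 the full control effect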)
Summary of the method: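 In HSE-bla HeLa cells, 5 h compound incubation (37 C) precedes addition of LiveBLAzer B/G substrate; after 2.5 h at room temperature, fluorescence intensity indicates reporter induction.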

[16] = target: Estrogen receptor (Homo sapiens) (UniProt P03372); assay: qHTS assay to identify small molecule agonists of the estrogen receptor alpha (ER-alpha) signaling pathway (AID 743075; calls by dose curve;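 further: HEK293 GripTite cells with ER-alpha and UAS-driven beta-lactamase reporter; on the % scale 0 is the no-effect control and ±100 the full control effect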)
Sequence of Estrogen receptor (Homo sapiens) (P03372 whole entry, looked up): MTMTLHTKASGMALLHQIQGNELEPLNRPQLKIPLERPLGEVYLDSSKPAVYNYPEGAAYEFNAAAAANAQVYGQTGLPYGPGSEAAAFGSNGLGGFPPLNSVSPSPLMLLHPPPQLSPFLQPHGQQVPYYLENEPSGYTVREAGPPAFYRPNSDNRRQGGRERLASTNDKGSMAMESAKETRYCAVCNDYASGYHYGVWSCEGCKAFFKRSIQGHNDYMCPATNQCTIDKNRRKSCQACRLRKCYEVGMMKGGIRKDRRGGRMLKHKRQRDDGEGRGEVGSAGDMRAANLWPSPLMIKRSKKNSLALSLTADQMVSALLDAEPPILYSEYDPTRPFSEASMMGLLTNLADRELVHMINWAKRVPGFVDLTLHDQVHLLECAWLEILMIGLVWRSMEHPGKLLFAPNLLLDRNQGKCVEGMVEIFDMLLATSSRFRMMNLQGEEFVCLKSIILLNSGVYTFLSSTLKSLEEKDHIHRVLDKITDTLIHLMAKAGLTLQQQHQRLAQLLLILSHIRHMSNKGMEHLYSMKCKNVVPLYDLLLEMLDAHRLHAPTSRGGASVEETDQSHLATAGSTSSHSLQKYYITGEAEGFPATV

[17] = target: Estrogen receptor (Homo sapiens) (UniProt P03372); assay: qHTS assay to identify small molecule agonists of the estrogen receptor alpha (ER-alpha) signaling pathway using the BG1 cell line (AID 743079); details: BG1Luc4E2 cells, ERE-luciferase agonist, 22 h; at 70.3 µM (top of the series); further: on the % scale 0 is the no-effect control and ±100 the full control effect; nearly all actives have a fitted effect of over 20% in size
[18] = qHTS assay to identify small molecule antagonists of the estrogen receptor alpha (ER-alpha) signaling pathway using the BG1 cell line (AID 743080; calls by dose curve;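 further: BG1 cells stimulated with 17beta-estradiol alongside compound; potency means the concentration at half of the fitted maximal effect; nearly all actives have a fitted effect of over 25% in size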)
Summary of the method: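 Endogenous full-length ER-alpha in BG1-Luc-4E2 cells drives a stably integrated 4×ERE luciferase gene; compounds were tested against 17beta-estradiol over 21.5 h, with luminescence and multiplexed viability fluorescence recorded.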

CCCCOC(=O)c1ccccc1C(=O)O
inactive: Potency [1] | Potency [2] | Potency [3] | outcome [4] | Potency [5] | Potency (Aromatase (Homo sapiens)) | Potency [6] | outcome [7] | outcome [8] | Potency [9] | Potency [10] | Potency [11] | Potency [12]

CCS(=O)(=O)CCSP(=O)(OC)OC
inactive: Potency [1] | Potency [2] | Potency [3] | outcome [4] | Potency [5] | Potency (Aromatase (Homo sapiens)) | Potency [6] | Potency [13] | outcome [7] | Potency [10] | Potency [14] | Potency [12] | outcome [15]
active: Potency [11] 8.63 µM

Fc1ccc(C2(Cn3cncn3)OC2c2ccccc2Cl)cc1 (stereo unspecified)
active: Potency [2] 30.6 µM | Potency [18] 68.6 µM | Potency (Aromatase (Homo sapiens)) 3.86 µM
inactive: Potency [1] | Potency [3] | outcome [4] | Potency [16] | activation [17] -28.4% | Potency [5] | Potency [6] | Potency [10] | Potency [11] | Potency [14] | Potency [12] | outcome [15]

[As]#[In]
inactive: Potency [1] | Potency [2] | Potency [3] | outcome [4] | Potency [5] | Potency (Aromatase (Homo sapiens)) | Potency [6] | Potency [13] | outcome [7] | Potency [10] | Potency [14] | Potency [12] | outcome [15]

CC(C)(C)OC(=O)c1ncn2c1[C@@H]1CCCN1C(=O)c1c(Br)cccc1-2
inactive: Potency [1] | Potency [2] | Potency [3] | outcome [4] | Potency [5] | Potency (Aromatase (Homo sapiens)) | Potency [6] | outcome [7] | outcome [8] | Potency [9] | Potency [10] | Potency [14] | Potency [12] | outcome [15]

Nc1n[nH]c(N)n1
inactive: Potency [1] | Potency [2] | Potency [3] | outcome [4] | Potency [5] | Potency (Aromatase (Homo sapiens)) | Potency [6] | Potency [13] | outcome [7] | outcome [8] | Potency [9] | Potency [10] | Potency [11] | Potency [14] | Potency [12] | outcome [15]

CC1CCC(=O)O1 (stereo unspecified)
inactive: Potency [1] | Potency [2] | Potency [3] | outcome [4] | Potency [5] | outcome [7] | Potency [14] | Potency [12] | outcome [15]

Cc1cnc[nH]1
inactive: Potency [1] | Potency [2] | Potency [3] | outcome [4] | Potency [5] | Potency (Aromatase (Homo sapiens)) | Potency [6] | Potency [13] | outcome [7] | outcome [8] | Potency [9] | Potency [11] | Potency [14] | Potency [12]

CNC(=O)Oc1c(C(C)(C)C)cc(C)cc1C(C)(C)C
inactive: Potency [1] | Potency [2] | Potency [3] | outcome [4] | Potency [5] | Potency (Aromatase (Homo sapiens)) | Potency [6] | outcome [7] | outcome [8] | Potency [9] | Potency [10] | Potency [11] | Potency [14] | Potency [12]

ClCCOCOCCCl
inactive: Potency [1] | Potency [2] | Potency [3] | outcome [4] | Potency [5] | Potency (Aromatase (Homo sapiens)) | Potency [6] | Potency [13] | outcome [7] | Potency [11] | Potency [14] | Potency [12]

COC(=O)c1ccccc1S(=O)(=O)NC(=O)Nc1nc(C)cc(C)n1
inactive: Potency [1] | Potency [2] | Potency [3] | outcome [4] | Potency [5] | Potency (Aromatase (Homo sapiens)) | Potency [6] | outcome [7] | outcome [8] | Potency [9] | Potency [11] | Potency [14] | Potency [12]

CCOC(=O)N(C)C(=O)CSP(=S)(OCC)OCC
active: Potency [13] 15.4 µM
inactive: Potency [1] | Potency [2] | Potency [3] | outcome [4] | Potency [5] | Potency [6] | outcome [7] | Potency [9] | Potency [10] | Potency [14] | Potency [12] | outcome [15]

COc1cc(OC)nc(Oc2cccc(Oc3nc(OC)cc(OC)n3)c2C(=O)O)n1
inactive: Potency [1] | Potency [2] | Potency [3] | outcome [4] | Potency [5] | Potency (Aromatase (Homo sapiens)) | Potency [6] | Potency [13] | outcome [7] | outcome [8] | Potency [9] | Potency [10] | Potency [11] | Potency [12] | outcome [15]

CC(C1CC1)C(O)(Cn1cncn1)c1ccc(Cl)cc1 (stereo unspecified)
inactive: Potency [1] | Potency [2] | Potency [3] | outcome [4] | Potency [5] | Potency [6] | Potency [13] | outcome [7] | outcome [8] | Potency [10] | Potency [14] | Potency [12] | outcome [15]
active: Potency (Aromatase (Homo sapiens)) 24.2 µM

CCN(CC)CCOC(=O)C(C)(c1ccccc1)c1ccccc1
active: Potency [1] 26.6 µM | Potency [2] 26.6 µM
inactive: Potency [3] | outcome [4] | Potency (Aromatase (Homo sapiens)) | Potency [6] | outcome [8] | Potency [9] | Potency [10] | Potency [11] | Potency [14] | outcome [15]
